PI4K2A block – PI4K2A (human) kinase inhibition; activity change, negative = inhibition, % at 76.9 µM; AID 1346378; Q9BTU6; hit rate 0.13% among 420,000; purified PI4K2A, ADP-Glo luminescence, 1 h; stronger effect = lower value; in the data active = activity change below about -50%; inconclusive = mostly about -30% to -49%;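 note: -100% = wells without enzyme as full effect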
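PI4K2A activity was measured by ADP-Glo luminescence: enzyme (4 ug/mL stock) and phosphatidylinositol (1.2 mM stock) in Tris pH 7.5/MgCl2/EGTA/Triton X-100 buffer were reacted with ATP (300 microM stock) for one hour at ambient temperature.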
PI5P4K alpha inh – PI5P4K alpha (human) kinase inhibition; P48426; PI5P4Kalpha enzyme, ADP-Glo luminescence, 60 min; stronger effect = lower value; max response, %; hit rate 1.2% among 330,000; AID 652105; active = max response of -50% or lower; inconclusive = between -30% and -50%; inactive = -30% or higher; note: value at the top dose of about 77 µM; % is set by controls: 0 for no effect and ±100 for the full control effect
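Reactions run in 0.038 M HEPES pH 7.4, 0.28 mM EGTA, 0.1% CHAPS and 5% DMSO, with PI5P4Kalpha, substrate, compound and 5 microM ATP final, one hour at room temperature. Readout is ADP-Glo luminescence.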
Pin1 inh – blocks the human prolyl isomerase Pin1. Potency, µM (titrated, usually from 115 µM), for the others: at the highest dose activity, negative = inhibition, most hits filed as inhibitors. Pin1 FP peptide displacement, HiFluor488, 10 min. Q13526. hit rate 0.009% among 390,000. AID 504891; active = well fitted inhibition curve with a large enough effect in the polarisation, with a control signal flat, not every such curve was filed as active; inconclusive = small, poorly fitted or top-dose-only effect, or effect the other way, or a change in a side signal; inactive = no such curve, though single readings can be large or run the other way; the % refers to the polarisation; note: potency is the fitted concentration of half-maximal effect; % is set by controls: 0 for no effect and ±100 for the full control effect
Target sequence (Q13526 whole entry, looked up): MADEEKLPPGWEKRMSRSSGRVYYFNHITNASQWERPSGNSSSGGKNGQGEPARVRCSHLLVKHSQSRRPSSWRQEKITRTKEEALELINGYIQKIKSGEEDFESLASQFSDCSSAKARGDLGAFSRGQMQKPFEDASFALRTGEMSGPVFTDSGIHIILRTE
Tb PFK inh-1 – blocks T. brucei phosphofructokinase; T. brucei PFK, ADP-Glo luminescence; Potency, µM (series often up to 57.5 µM), inactives show at the highest dose activity, negative = inhibition, most hits filed as inhibitors; AID 485367; hit rate 0.17% among 330,000;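 note: potency is the fitted concentration of half-maximal effect; 0% = uninhibited 1x PFK enzyme wells and -100% = no-enzyme wells; nearly all actives have a fitted effect of over 60% in size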
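Compounds were pin-transferred as a titration series up to 57 uM into substrate buffer (0.5 mM F6P, 0.1 mM ATP, pH 8.0), then 1.25 nM PFK was added and reactions ran 45 min before ADP-Glo detection.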
PGK inhibitor – T. brucei PGK inhibition. P07378. PGK/GAPDH coupled, Kinase-Glo luminescence, 60 min. Potency, µM (highest dose often 57.5 µM), for the others: top-dose activity change, negative = inhibition, hits mostly inhibitors. hit rate 0.043% among 380,000. AID 602233; note: potency is the fitted concentration of half-maximal effect; % is set by controls: 0 for no effect and ±100 for the full control effect; nearly all actives have a fitted effect of over 60% in size
Target sequence (P07378 whole entry, looked up): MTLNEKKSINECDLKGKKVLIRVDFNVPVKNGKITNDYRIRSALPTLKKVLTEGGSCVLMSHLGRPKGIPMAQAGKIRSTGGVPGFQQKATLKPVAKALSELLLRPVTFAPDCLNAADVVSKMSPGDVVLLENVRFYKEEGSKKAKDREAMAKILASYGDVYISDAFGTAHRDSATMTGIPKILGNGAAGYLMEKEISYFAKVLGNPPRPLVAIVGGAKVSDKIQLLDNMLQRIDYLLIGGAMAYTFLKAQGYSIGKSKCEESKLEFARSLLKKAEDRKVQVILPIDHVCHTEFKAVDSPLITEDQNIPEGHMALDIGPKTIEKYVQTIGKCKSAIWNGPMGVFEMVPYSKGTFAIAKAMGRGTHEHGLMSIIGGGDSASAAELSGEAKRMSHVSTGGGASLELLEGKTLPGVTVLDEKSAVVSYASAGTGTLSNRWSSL
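Luminescent ATP detection (Kinase-Glo Plus) follows a 60-minute room-temperature incubation, with wells lacking PGK as controls. Buffer: 100 mM TEA (pH 7.6), 5 mM MgCl2, 0.01% Tween-20. Coupling enzyme GAPDH (100 nM final) supplies unstable 1,3-BPG in-well.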
TbPFK ATP – orthogonal confirmation of T. brucei phosphofructokinase inhibitors | shares compounds with Tb PFK inh-1 | Tb PFK enzyme, ATP depletion, Kinase-Glo Plus luminescence | Potency, µM (series often up to 57.5 µM), without a hit: top-dose inhibition | hit rate 47% among 1,100; calls by dose curve; note: potency is the fitted concentration of half-maximal effect; nearly all actives have a fitted effect of over 60% in size
Tb PFK inh-2 – T. brucei PFK enzyme inhibition, hit validation; shares compounds with Tb PFK inh-1; purified T. brucei PFK, ADP-Glo luminescence, 45 min; Potency, µM (titrated, usually from 57.5 µM), for inactives: at the highest dose activity change, negative = inhibition, actives largely listed as inhibitors; hit rate 41% among 1,100; AID 504637;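 note: potency is the fitted concentration of half-maximal effect; plate controls were full PFK enzyme control for no effect and no enzyme control for full effect; nearly all actives have a fitted effect of over 60% in size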
Numbers without * were called inactive. The sample as a whole holds a higher share of hits than the screen did. Unless noted, calls come from the whole dose curve; as a rule, active = well fitted curve in the direction sought with a large enough effect; inconclusive = small, poorly fitted or top-dose-only effect, or another doubt; inactive = no such curve, though single readings can be large; an effect the other way counts as inactive or inconclusive.

O=C1NC(=O)N(c2ccccc2)C(=O)/C1=C\c1ccc2c3c(cccc13)CC2 was read as Tb PFK inh-1 3%.
For O=C1NC(=O)N(c2ccccc2)C(=O)/C1=C/c1ccoc1 the results were PI4K2A block -11, PI5P4K alpha inh inconclusive, Pin1 inh inconclusive, Tb PFK inh-1 14% and PGK inhibitor -23%.
Cc1oc(=O)c(NC(=O)c2ccc(Cl)cc2)cc1C(=O)c1ccccc1 was read as PI4K2A block 11, PI5P4K alpha inh -19, Pin1 inh 2%, Tb PFK inh-1 17µM*, PGK inhibitor 4%, TbPFK ATP 5% and Tb PFK inh-2 -8%.
For N#CCCn1cc(C=C2C(=O)NC(=O)NC2=O)c(-c2ccccc2)n1 the results were PI4K2A block -8, PI5P4K alpha inh -19, Pin1 inh -3%, Tb PFK inh-1 inconclusive and PGK inhibitor -10%.
`CCn1cc(C(=O)NCc2ccco2)c(=O)c2cc(F)c(N3CCN(C(=O)c4ccco4)CC3)cc21` gave PI4K2A block -5, PI5P4K alpha inh inconclusive, Pin1 inh inconclusive, Tb PFK inh-1 9.5µM*, PGK inhibitor 5%, TbPFK ATP inconclusive and Tb PFK inh-2 inconclusive.
For COc1ccc(Cc2c(O)[nH]c(=O)[nH]c2=O)c(OC)c1 the results were PI4K2A block 0, PI5P4K alpha inh 3, Tb PFK inh-1 2% and PGK inhibitor -3%.
Screening CC(C)(C)c1ccc(O)c(CN2CCN(c3ccccc3)CC2)c1 returned PI4K2A block 3, PI5P4K alpha inh 12, Pin1 inh inconclusive, Tb PFK inh-1 4% and PGK inhibitor -7%.
Screening CCNc1nc(NCC)n2c(SCC(=O)Nc3ccc(C)c(C)c3)nnc2n1 returned PI4K2A block 0, PI5P4K alpha inh -9, Pin1 inh 3%, Tb PFK inh-1 13µM*, PGK inhibitor -9%, TbPFK ATP inconclusive and Tb PFK inh-2 inconclusive.
Screening COc1cc(C=C2C(=O)NC(=O)NC2=O)ccc1OCc1ccc([N+](=O)[O-])cc1 returned PI4K2A block -18, PI5P4K alpha inh inconclusive, Pin1 inh -3%, Tb PFK inh-1 -6% and PGK inhibitor -2%.
For CC(Nc1cccc([N+](=O)[O-])c1)C(=O)Nc1ccc(S(=O)(=O)N2CCCC2)cc1 (configuration not stated) the results were PI4K2A block -1, PI5P4K alpha inh 3, Pin1 inh -6%, Tb PFK inh-1 inconclusive, PGK inhibitor 0%, TbPFK ATP inconclusive and Tb PFK inh-2 inconclusive.
For COc1ccc(CN2C(=O)NC(=O)/C(=C/c3ccc([N+](=O)[O-])s3)C2=O)cc1 the results were PI4K2A block -22, PI5P4K alpha inh -75*, Pin1 inh inconclusive, Tb PFK inh-1 -1% and PGK inhibitor inconclusive.
Screening COc1ccc(-n2nnnc2C(CCc2ccccc2)N2CCC(n3c(=O)[nH]c4ccccc43)CC2)cc1 (configuration not stated) returned PI4K2A block -2 and PI5P4K alpha inh 2.
Screening S=c1[nH]nc(-c2ccco2)n1-c1cccc2ccccc12 returned PI4K2A block -7, PI5P4K alpha inh -4, Pin1 inh inconclusive, Tb PFK inh-1 -15% and PGK inhibitor 2%.
`C=CCN1C(=O)C2(C(C(=O)OC)=C(N)Oc3c2c(=O)oc2ccccc32)c2ccccc21` (configuration not stated) gave Pin1 inh -1%.
For COC(=O)C1=Nc2ccccc2/C1=C\c1c(O)n(-c2ccc(Br)cc2)c(=O)[nH]c1=O the results were PI4K2A block -13, PI5P4K alpha inh -102*, Pin1 inh inconclusive, Tb PFK inh-1 9% and PGK inhibitor -6%.
Screening Cc1cc(C)c(NC2=NCCS2)cc1C returned PI4K2A block 2, PI5P4K alpha inh -16 and PGK inhibitor inactive.
`Cc1ccc(-c2ccc(/C=N/N=C3/NC(=O)C(CC(=O)O)S3)o2)c([N+](=O)[O-])c1` (configuration not stated) gave PI4K2A block -4, PI5P4K alpha inh inconclusive, Pin1 inh -18%, Tb PFK inh-1 inconclusive, PGK inhibitor inactive, TbPFK ATP -34% and Tb PFK inh-2 inconclusive.
For COc1ccccc1NS(=O)(=O)c1cc(NC(=O)c2ccc(Cl)nc2)ccc1N1CCCC1 the results were PI4K2A block -4, PI5P4K alpha inh inconclusive, Pin1 inh 24%, Tb PFK inh-1 17µM*, PGK inhibitor -4%, TbPFK ATP 4.8µM* and Tb PFK inh-2 6µM*.
For COc1cc(C(=S)N2CCN(c3ccccc3Cl)CC2)cc(O)c1O the results were PI4K2A block -5, PI5P4K alpha inh -58*, Pin1 inh inconclusive, Tb PFK inh-1 inconclusive, PGK inhibitor -19%, TbPFK ATP inconclusive and Tb PFK inh-2 inconclusive.
`CCn1c(=O)c(C(=O)Nc2nc3ccccc3[nH]2)c(O)c2ccccc21` gave PI4K2A block -1, PI5P4K alpha inh inconclusive, Pin1 inh 0%, Tb PFK inh-1 inconclusive, PGK inhibitor 1%, TbPFK ATP -32% and Tb PFK inh-2 inconclusive.
`O=C(NCc1cccnc1)C(=O)NCC1OCCN1S(=O)(=O)c1ccc(F)cc1` (configuration not stated) gave PI4K2A block -1, PI5P4K alpha inh -1, Pin1 inh inconclusive, Tb PFK inh-1 inconclusive, PGK inhibitor 8%, TbPFK ATP inconclusive and Tb PFK inh-2 -30%.
Screening Cc1ccc(C(=O)OCC(=O)c2ccc(CC(=O)N3CCOCC3)s2)c(C)c1 returned PI4K2A block -15, PI5P4K alpha inh inconclusive, Pin1 inh inconclusive, Tb PFK inh-1 inconclusive, PGK inhibitor -18%, TbPFK ATP inconclusive and Tb PFK inh-2 inconclusive.
`C[C@](N)(Cc1ccc(O)c(O)c1)C(=O)O` gave PI4K2A block inconclusive, PI5P4K alpha inh -67*, Pin1 inh inconclusive, Tb PFK inh-1 inconclusive, PGK inhibitor -6%, TbPFK ATP inconclusive and Tb PFK inh-2 inconclusive.
`COC(=O)c1ccccc1NC(=O)c1cccn(Cc2cccc(Cl)c2)c1=O` gave PI4K2A block -3, Pin1 inh 4% and PGK inhibitor 3%.
Screening CCCCOP(=O)(OCCCC)/C(C#N)=C(/C)O returned PI4K2A block -9, PI5P4K alpha inh 2, Pin1 inh -8%, Tb PFK inh-1 -5% and PGK inhibitor 4%.
`Oc1cc(-n2cccn2)c(O)cc1-n1cccn1` gave PI4K2A block -3, PI5P4K alpha inh -4, Pin1 inh -4%, Tb PFK inh-1 19µM*, PGK inhibitor -3%, TbPFK ATP inconclusive and Tb PFK inh-2 inconclusive.

High-throughput results deposited in PubChem by National Center for Advancing Translational Sciences (NCATS).
